The values below come from PubChem BioAssay (EPA / NIEHS).

Calls of active or inactive are those of the source. How the source made its calls: active means hit-call score of the fitted dose curve at least 0.9, where 1 is the maximum; inconclusive means response in the unintended direction; inactive means score below 0.9.

Broadly, the AC50 is the concentration giving half of the maximal activity seen.

The nature of this test: Tanguay_ZF_120hpf_ActivityScore_legacy: (Legacy) Oregon State University Tanguay Lab 120 Hour Post-fertilization zebrafish Assay Score for Activity (AID 2283742).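 On AC50: dechorionated Tropical 5D wild-type zebrafish embryos held singly per well.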 Summed up:
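Binary scoring of mortality and morphology by brightfield at 24 and 120 hpf, summarised into one activity score from 18 components relative to DMSO. Wild-type Tropical 5D zebrafish, chorion removed at 4 hpf, static exposure 6–120 hpf, 28 °C.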
As for `Oc1ccccc1`, the outcome was inactive. `CN1C(=O)CC[C@H]1c1cccnc1`: the call was inactive. For the molecule `COc1cc(C(=O)NC2CCN(C)CC2)ccc1Nc1ncc2c(n1)N(C1CCCC1)CC(F)(F)C(=O)N2C`, the AC50 was 40 µM (active).

For the molecule `CCN(Cc1cccnc1)C(=O)c1cccc(Cl)c1[C@]1(C)C(=O)N(Cc2ccc(OC)cc2OC)c2ccc(Cl)cc21`, the AC50 is 32.5 µM (active).

Turning to `CC[C@H](NC(=O)c1cc(F)ccc1NS(=O)(=O)c1cccc2cccnc12)c1ccccc1`, the molecule was classed as inactive. In the case of `O=C=NCCCCCCN=C=O`, the outcome was inactive. In the case of `CCCCCCCCCCCO`, the molecule was called inactive.

As for `CC(C)(C)c1csc(-c2cc3cc(OCc4ccccc4CC(=O)O)ccc3o2)n1`, the half-maximal activity concentration (AC50) is 27.1 µM (active). Take `Cc1cc(F)ccc1-c1cc(N2CC[C@@H](O)[C@H]2CO)ncc1N(C)C(=O)C(C)(C)c1cc(C(F)(F)F)cc(C(F)(F)F)c1`: the call was inactive. In the case of `O=C1O[C@H]([C@@H](O)CO)C(O)=C1O`, the call was inactive.

Regarding `O=c1[nH]sc2ccccc12`, the molecule was classed as inactive. `CCN(Cc1cccc(S(=O)(=O)O)c1)c1ccc(C(=C2C=CC(=[N+](CC)Cc3cccc(S(=O)(=O)O)c3)C=C2)c2ccccc2S(=O)(=O)[O-])cc1`: the call was inactive. Take `CCCCOC(=O)CC(CC(=O)OCCCC)(OC(C)=O)C(=O)OCCCC`: the call was inactive. With `CCCCCCCCCCCCO`, the outcome was inactive.

In the case of `CCN(CC)C(=O)c1cc(S(=O)(=O)Cc2ccccc2)c(N2CCC(c3ccccc3)CC2)cc1N(CC)CCN(C)C`, the AC50 is 17.2 µM (active). `Cc1cccc2ccccc12`: the outcome was inactive.

Regarding `CC[C@@H]1C[C@H](N(Cc2cc(C(F)(F)F)cc(C(F)(F)F)c2)C(C)=O)c2cc(C(F)(F)F)ccc2N1C(=O)OC(C)C`, the result was inactive. As to `O=C(O)c1ccccc1-n1cc(C(=O)O)c(=O)c2cc(Nc3c(F)cc(F)cc3Cl)c(Cl)cc21`, the call was inactive.

On to `c1ccc2n[nH]nc2c1`, for which the molecule was called inactive. As to `Cc1occc1C(=O)Nc1ccc(C(=O)N2CCC(F)(F)/C(=C\C(=O)N3CCC(N4CCCCC4)CC3)c3ccccc32)cc1`, the result was inactive.
